{"source": "PubChem BioAssay (NCATS)", "note": "Results filed as inconclusive are left out. Calls of active or inactive are those of the source. The call rests on the fitted dose curve; in most records, active means well fitted inhibition curve with a large enough effect; inconclusive means small, poorly fitted or top-dose-only effect; inactive means flat fitted curve, though single readings scatter. On the % scale 0 is the no-effect control and ±100 the full control effect."}
{"biological_target": "Calcium and integrin-binding protein 1 (Homo sapiens) (UniProt Q99828)", "sequence (Q99828 whole entry, looked up)": "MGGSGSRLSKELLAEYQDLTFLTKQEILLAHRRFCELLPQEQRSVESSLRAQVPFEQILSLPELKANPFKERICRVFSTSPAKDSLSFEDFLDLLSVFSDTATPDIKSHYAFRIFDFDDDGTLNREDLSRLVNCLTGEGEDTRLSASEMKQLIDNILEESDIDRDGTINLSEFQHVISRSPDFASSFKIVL", "test": "Primary qHTS for Identification of Calcium Integrin Binding Protein 1 (CIB1) Competitor (AID 1508620);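 further: GST tagged CIB1 binding a fluorescein labelled alphaIIb integrin peptide tracer; top concentration of the series differs between compounds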", "conditions": "CIB1-GST / FITC-alphaIIb peptide fluorescence polarization; series mostly up to 114 µM; activity change, negative = inhibition: at the top concentration", "summary_of_the_method": "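Fluorescence polarization competition: CIB1-GST (1 uM final) preincubated with compound 15 min at room temperature, then FITC-labeled alphaIIb peptide (100 nM final) added for another 15 min. Polarization read at Ex 480/Em 540.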"}
{"smiles": "Cc1cc2c(s1)c1cnn(Cc3ccccc3F)c(=O)c1n2Cc1ccccc1F", "activity change, negative = inhibition": "-2.56% (inactive)"}
{"smiles": "Cc1noc(C)c1-c1ccc2ncnc(NCc3ccc(F)c(F)c3)c2c1", "activity change, negative = inhibition": "-2.03% (inactive)"}
{"smiles": "O=C(c1ccccc1O)N(Cc1ccco1)Cc1cccs1", "activity change, negative = inhibition": "-14.7% (inactive)"}
{"smiles": "Cc1cc2c(s1)c1cnn(Cc3c(F)ccc(C)c3Cl)c(=O)c1n2C", "activity change, negative = inhibition": "18.6% (inactive)"}
{"smiles": "Cc1cc2c(s1)c1cnn(Cc3ccc(C(F)(F)F)cc3F)c(=O)c1n2C", "activity change, negative = inhibition": "1.77% (inactive)"}
{"smiles": "FC(F)Oc1ccc(C2=Nn3c(nnc3-c3ccccc3C(F)(F)F)SC2)cc1OCC1CC1", "activity change, negative = inhibition": "-4.75% (inactive)"}
{"smiles": "O=C(CNC(=O)C1CCCC1)OC(C(=O)Nc1cc(C(F)(F)F)ccc1Cl)c1ccccc1", "note": "(configuration not stated)", "activity change, negative = inhibition": "2.28% (inactive)"}
{"smiles": "COc1cc(OC)cc(-c2nnc3n2N=C(c2ccc(OC)cc2OC)CS3)c1", "activity change, negative = inhibition": "11.3% (inactive)"}
{"smiles": "COc1cccc(CNc2ccc(S(=O)(=O)Nc3ccccn3)cc2)c1O", "activity change, negative = inhibition": "-3.9% (inactive)"}
{"smiles": "Cc1ccnc(NC(=S)N2CCC(Nc3cccc(C(F)(F)F)c3)CC2)c1", "activity change, negative = inhibition": "1.47% (inactive)"}
{"smiles": "Cc1cc2c(s1)c1cnn(Cc3cccc([N+](=O)[O-])c3)c(=O)c1n2C", "activity change, negative = inhibition": "2.52% (inactive)"}
{"smiles": "CCOC(=O)c1c(-c2ccc(OC)cc2)csc1NC(=O)C1CCCO1", "note": "(configuration not stated)", "activity change, negative = inhibition": "4.47% (inactive)"}
{"smiles": "NC(=O)C1CCN(c2nccc(-c3ccc(Br)cc3)n2)CC1", "activity change, negative = inhibition": "5% (inactive)"}
{"smiles": "Cc1cc(NS(=O)(=O)c2ccc3c(c2)CCC(=O)N3)ccc1Cl", "activity change, negative = inhibition": "-8.29% (inactive)"}
{"smiles": "COC(=O)c1cccc(-c2noc(-c3ccccc3F)n2)c1", "activity change, negative = inhibition": "3.64% (inactive)"}
{"smiles": "O=C(CSc1nnc(-c2cccc([S+](=O)([O-])N3CCCC3)c2)n1-c1ccccc1)Nc1cccc(F)c1", "activity change, negative = inhibition": "3.76% (inactive)"}
{"smiles": "COc1cccc(-c2nnc3n2N=C(c2c(OC)cccc2OC)CS3)c1", "activity change, negative = inhibition": "3.49% (inactive)"}
{"smiles": "COc1ccc(C2Nc3ccccc3C(=O)N2Cc2cccs2)cc1COc1c(C)cc(NC(C)=O)cc1C", "note": "(configuration not stated)", "activity change, negative = inhibition": "5.9% (inactive)"}
{"smiles": "Cc1cc2c(s1)c1cnn(Cc3ccc(Br)cc3F)c(=O)c1n2C", "activity change, negative = inhibition": "5.52% (inactive)"}
{"smiles": "O=C(Cn1cc(CNC(=O)c2ccccc2)nn1)Nc1cc(C(F)(F)F)ccc1Cl", "activity change, negative = inhibition": "0.989% (inactive)"}
{"smiles": "O=S(=O)(NC[C@@H]1CCC[C@H](CNS(=O)(=O)c2c(F)cccc2F)C1)c1ccc2c(c1)OCCO2", "Potency": "inactive"}
{"smiles": "COc1ccc(OC)c(C2=Nn3c(nnc3-c3ccc(OC)c(OC)c3)SC2)c1", "activity change, negative = inhibition": "3.65% (inactive)"}
